# Data published in the supplement of paper PMC6897291.
# Key:
# RIVA [1] = experiment: growth inhibition by drug plus 177Lu-lilotomab satetraxetan (1 - RLU/untreated control) (fraction); higher = stronger inhibition; settings: 177Lu-lilotomab satetraxetan 0.5 ug/ml
# Method in brief: (§1)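 A radiolabelled anti-CD37 antibody conjugate (~600 MBq/mg) was applied for 18 h at 0.5 µg/ml to RIVA and 1 µg/ml to U-2932 cells, with untreated cells run alongside. All cells were washed and seeded at 3,000 cells/well onto library-printed plates at 10/100 nM (RIVA) or 10/1,000 nM (U-2932). Growth inhibition was based on RealTime-Glo luminescence compared with untreated no-drug wells. Daily reads began on day 3 after 1 h at 37°C, with each value being 1 − RLU/mean of the 48 such wells on that plate.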
# U-2932 [2] = experiment: growth inhibition by drug alone (1 - RLU/untreated control) (fraction); higher = stronger inhibition; settings: 177Lu-lilotomab satetraxetan 0 ug/ml
# Method in brief: as §1
# RIVA [3] = experiment: as above; settings: 177Lu-lilotomab satetraxetan 0 ug/ml
# Method in brief: as §1
# U-2932 [4] = experiment: growth inhibition by drug plus 177Lu-lilotomab satetraxetan (1 - RLU/untreated control) (fraction); higher = stronger inhibition; settings: 177Lu-lilotomab satetraxetan 1 ug/ml
# Method in brief: as §1
SMILES,"growth inhibition by drug plus 177Lu-lilotomab satetraxetan (RIVA [1]; 100 nM, time (day): 5)","growth inhibition by drug plus 177Lu-lilotomab satetraxetan (RIVA [1]; 100 nM, time (day): 6)","growth inhibition by drug alone (U-2932 [2]; 10 nM, time (day): 3)","growth inhibition by drug alone (U-2932 [2]; 10 nM, time (day): 4)","growth inhibition by drug alone (U-2932 [2]; 10 nM, time (day): 5)","growth inhibition by drug alone (U-2932 [2]; 10 nM, time (day): 6)","growth inhibition by drug alone (U-2932 [2]; 1000 nM, time (day): 3)","growth inhibition by drug alone (U-2932 [2]; 1000 nM, time (day): 4)","growth inhibition by drug alone (U-2932 [2]; 1000 nM, time (day): 5)","growth inhibition by drug alone (U-2932 [2]; 1000 nM, time (day): 6)","growth inhibition by drug alone (RIVA [3]; 10 nM, time (day): 3)","growth inhibition by drug alone (RIVA [3]; 10 nM, time (day): 4)","growth inhibition by drug alone (RIVA [3]; 10 nM, time (day): 5)","growth inhibition by drug alone (RIVA [3]; 10 nM, time (day): 6)","growth inhibition by drug alone (RIVA [3]; 100 nM, time (day): 3)","growth inhibition by drug alone (RIVA [3]; 100 nM, time (day): 4)","growth inhibition by drug alone (RIVA [3]; 100 nM, time (day): 5)","growth inhibition by drug alone (RIVA [3]; 100 nM, time (day): 6)","growth inhibition by drug plus 177Lu-lilotomab satetraxetan (U-2932 [4]; 10 nM, time (day): 3)","growth inhibition by drug plus 177Lu-lilotomab satetraxetan (U-2932 [4]; 10 nM, time (day): 4)","growth inhibition by drug plus 177Lu-lilotomab satetraxetan (U-2932 [4]; 10 nM, time (day): 5)","growth inhibition by drug plus 177Lu-lilotomab satetraxetan (U-2932 [4]; 10 nM, time (day): 6)","growth inhibition by drug plus 177Lu-lilotomab satetraxetan (U-2932 [4]; 1000 nM, time (day): 3)","growth inhibition by drug plus 177Lu-lilotomab satetraxetan (U-2932 [4]; 1000 nM, time (day): 4)","growth inhibition by drug plus 177Lu-lilotomab satetraxetan (U-2932 [4]; 1000 nM, time (day): 5)","growth inhibition by drug plus 177Lu-lilotomab satetraxetan (U-2932 [4]; 1000 nM, time (day): 6)","growth inhibition by drug plus 177Lu-lilotomab satetraxetan (RIVA [1]; 10 nM, time (day): 3)","growth inhibition by drug plus 177Lu-lilotomab satetraxetan (RIVA [1]; 10 nM, time (day): 4)","growth inhibition by drug plus 177Lu-lilotomab satetraxetan (RIVA [1]; 10 nM, time (day): 5)","growth inhibition by drug plus 177Lu-lilotomab satetraxetan (RIVA [1]; 10 nM, time (day): 6)","growth inhibition by drug plus 177Lu-lilotomab satetraxetan (RIVA [1]; 100 nM, time (day): 3)","growth inhibition by drug plus 177Lu-lilotomab satetraxetan (RIVA [1]; 100 nM, time (day): 4)"
CC(C)(C)c1ccc(S(=O)(=O)/C=C/C#N)cc1,0.508,0.495,–,–,–,–,–,–,–,–,–,–,–,–,–,–,–,–,–,–,–,–,–,–,–,–,–,–,–,–,–,–
Cc1cccc(-c2nn3c(c2-c2ccnc4ccc(C(N)=O)cc24)CCC3)n1,0.459,0.437,-0.0698,-0.0435,-0.0298,0.0787,-0.0166,-0.0114,-0.0422,-0.0441,-0.233,-0.26,-0.269,-0.342,-0.0721,-0.126,-0.16,-0.229,-0.116,-0.0664,-0.0409,0.0836,0.0167,0.0206,-0.00167,0.117,0.371,0.487,0.502,0.523,0.372,0.444
COC(=O)Nc1nc2cc(C(=O)c3cccs3)ccc2[nH]1 [Nocodazole],0.974,0.979,0.162,0.111,0.0124,-0.0733,0.959,0.967,0.972,0.977,-0.0176,-0.0388,-0.162,-0.595,0.948,0.956,0.957,0.953,0.00977,0.0511,0.0524,0.13,0.971,0.978,0.982,0.984,0.402,0.532,0.541,0.547,0.956,0.968
COC(=O)c1ccc2c(C(=Nc3ccc(N(C)C(=O)CN4CCN(C)CC4)cc3)c3ccccc3)c(O)[nH]c2c1 [BIBF1120 (Vargatef)],0.366,0.375,-0.0536,-0.0365,-0.0213,0.0413,-0.121,-0.0853,-0.113,-0.173,-0.119,-0.148,-0.188,-0.27,-0.285,-0.322,-0.347,-0.414,-0.06,-0.0397,-0.00235,0.146,-0.172,-0.0703,-0.0418,-0.00489,0.292,0.437,0.461,0.479,0.251,0.362
CC(C)CC(=O)Nc1n[nH]c2c1CN(C(=O)C1CCN(C)CC1)C2(C)C,0.465,0.517,0.109,0.0893,0.0354,-0.0355,0.595,0.787,0.911,0.958,0.109,0.0478,0.0236,-0.141,0.546,0.346,0.355,0.378,0.0658,0.101,0.0816,0.125,0.692,0.855,0.93,0.967,0.403,0.515,0.533,0.549,0.35,0.419
Cc1cccc(-c2[nH]c(C(C)(C)C)nc2-c2ccc3nccnc3c2)n1,0.434,0.447,0.121,0.0591,-0.0391,-0.0718,0.0282,0.0616,0.0184,-0.0529,-0.0404,-0.00935,-0.0953,-0.422,-0.418,-0.28,-0.32,-0.559,0.0382,0.108,0.172,0.201,0.0486,0.0781,0.126,0.19,0.595,0.633,0.644,0.65,0.316,0.428
COc1cc2nccc(Oc3ccc(NC(=O)Nc4cc(C)on4)c(Cl)c3)c2cc1OC [Tivozanib (AV-951)],0.537,0.526,0.14,0.0745,-0.00279,-0.0876,0.0629,0.0968,0.0897,0.0763,0.0535,0.0633,0.0278,-0.222,0.0881,0.104,0.0755,0.00134,0.0499,0.0836,0.127,0.144,0.13,0.217,0.26,0.368,0.453,0.547,0.57,0.565,0.438,0.535
NC(=O)c1ccc2nc(-c3ccc(Oc4ccc(Cl)cc4)cc3)[nH]c2c1,0.523,0.501,0.00125,0.0235,0.00264,-0.0848,-0.16,-0.101,-0.0954,-0.129,-0.00863,-0.0511,-0.0793,-0.24,-0.111,-0.096,-0.133,-0.184,0.0152,0.0513,0.0592,0.129,-0.283,-0.107,-0.0258,0.0425,0.4,0.51,0.52,0.516,0.455,0.517
